The campaign covered roughly 410,000 compounds. About 6,400 (1.6%) were called active. A call without a number means that no potency is given here. About 20% were inconclusive and are not listed. This excerpt belongs to a sample that is enriched for actives. Unmarked numbers belong to inactive results. Calls come from the whole dose curve; as a rule, active = well fitted inhibition curve with a large enough effect; inconclusive = small, poorly fitted or top-dose-only effect; inactive = no such curve, though single readings can be large or run the other way.
Potency is the fitted concentration of half-maximal effect.

In this experiment the target is Glucagon-like peptide 1 receptor (Homo sapiens) (UniProt P43220). The experiment is described as follows: qHTS of GLP-1 Receptor Inverse Agonists (Inhibition Mode). Note: nearly all actives have a fitted effect of over 55% in size. Particulars: HEK293 GLP-1R CRE-luciferase, luminescence, 24 h, GLP-1R form is constitutively active; series mostly up to 38.3 µM. A digest of the protocol: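 Inverse agonism was detected as reduced cAMP-driven luciferase luminescence after 24 h compound treatment. The cells were HEK293 clones expressing constitutively active human GLP-1R with the reporter. Reporter-only and GPR119 cell lines served as counterscreen controls.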
Chain of Glucagon-like peptide 1 receptor (Homo sapiens) (P43220 whole entry, looked up): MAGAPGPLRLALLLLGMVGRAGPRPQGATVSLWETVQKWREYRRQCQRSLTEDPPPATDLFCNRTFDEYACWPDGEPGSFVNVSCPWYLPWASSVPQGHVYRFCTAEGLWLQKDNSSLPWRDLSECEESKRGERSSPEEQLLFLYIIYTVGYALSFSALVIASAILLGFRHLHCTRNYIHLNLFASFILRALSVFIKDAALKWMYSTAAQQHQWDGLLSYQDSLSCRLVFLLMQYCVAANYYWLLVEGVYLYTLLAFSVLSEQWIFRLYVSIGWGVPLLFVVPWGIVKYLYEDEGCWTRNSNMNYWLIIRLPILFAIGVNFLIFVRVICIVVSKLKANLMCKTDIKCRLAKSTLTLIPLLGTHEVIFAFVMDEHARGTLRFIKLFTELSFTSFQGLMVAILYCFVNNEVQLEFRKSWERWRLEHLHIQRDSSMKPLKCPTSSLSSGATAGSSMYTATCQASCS
(In general: Quantitative high-throughput screening tests each substance at several concentrations.)
Take `C[C@H](CO)N1C[C@H](C)[C@@H](CN(C)C(=O)c2cccc(F)c2)Oc2cc(-c3cncnc3)ccc2S1(=O)=O`: the Potency entry is “inactive”.
With `Cc1[nH]c2ccccc2c1C(=O)c1cc([C@H](NC(=O)OC(C)(C)C)C(C)C)sc1N`, the Potency was 10 µM (active).
The same measure, in the same setting: in the case of `CC(=O)N1Cc2cc(C(=O)NCc3cccc(F)c3)nc(-c3cccc(C4=CCCC4)c3)c2[C@H]1CCO` it was “inactive”.
Same read-out and setting: the same measure for `Cc1cc(=O)c2ccc(NC(=O)c3ccccc3)cc2[nH]1`: “inactive”; for `C[C@H]1NS(=O)(=O)c2cc(Cl)ccc2O[C@@H]1c1ccccc1`: “inactive”.
Turning to `CO[C@@H]1CN(C)C(=O)c2cc(NC(=O)C3CC3)ccc2OC[C@H](C)N(C(=O)CN2CCOCC2)C[C@@H]1C`, the Potency result was “inactive”.
In the case of `CC(=O)C[C@@H]1OC[C@H](CO)N1S(=O)(=O)c1ccc(C)cc1`, the Potency entry is “inactive”.
Turning to `COc1ccccc1NC(=O)CSc1nnc(-c2ccoc2C)n1CCc1ccccc1`, the Potency was 7.94 µM (active).
`Cc1ccc(C(=O)Nc2ccc(C(=O)O)cc2)cc1S(=O)(=O)Nc1ccccc1`: the Potency entry was “inactive”.
The same measure, in the same setting: in the case of `COC(=O)N/N=C/c1c[n+]([O-])c2ccccc2[n+]1[O-]` it was “inactive”; in that of `COc1ccc(CCNC(=O)Nc2ccc3c(c2)c(=O)n(C)n3C)cc1OC`, “inactive”; in that of `CCCOc1ccc(NC(=O)CC2C(=O)N(C)C(=S)N2Cc2ccc3c(c2)OCO3)cc1` (stereo unspecified), 10 µM (active).
The same measure, in the same setting: the same measure for `COc1ccc(N2CCN(C(=O)CCc3nc(-c4ccc(C)cc4)no3)CC2)cc1`: “inactive”; for `Cc1cc(NC(=O)c2ccc(F)cc2)ccc1NC(=O)c1ccco1`: “inactive”.
The same measure, in the same setting: in the case of `O=C(N/N=C/c1ccc(OCc2ccccc2)cc1)c1ccc(O)cc1` it was 2.82 µM (active).
Turning to `CCOc1cccc(C(=O)Nc2cnn(Cc3ccccc3)c2)c1`, the Potency is 10 µM (active).
Take `COc1ccc([C@H]2N[C@]3(CCCN(Cc4ccco4)C3=O)[C@H]3C(=O)N(C)C(=O)[C@@H]23)cc1`: the Potency entry is “inactive”.
Turning to `CCCNC(=S)N1CCC(NC(=O)c2ccc(OC)cc2)CC1`, the Potency result is “inactive”.
The same measure, in the same setting: in the case of `COc1ccc(NC(=O)C2(C)Cc3c(-c4ccc(C(N)=O)cc4)ccnc3O2)cc1` (stereo unspecified) it was “inactive”.
For the molecule `O=S(=O)(c1ccc2ccccc2c1)N1CCN(S(=O)(=O)N2CCOCC2)CC1`, the Potency entry was “inactive”.
In the case of `Cc1ccccc1C(OCC(O)CN1CCCCC1CCO)c1ccccc1` (stereo unspecified), the Potency is 10 µM (active).
As for `Nc1[nH]c(C(=O)c2ccccc2)c(-c2ccncc2)c1C(=O)NCc1cccc2ccccc12`, the Potency result is “inactive”.
Regarding `CCN(CC)CCCNC(=O)c1cn(C)c2ccc(S(=O)(=O)N(C)C3CCCCC3)cc2c1=O`, the Potency entry was “inactive”.
Still for that read-out and setting: in the case of `COc1ccc(NC(=O)CN(C)C(=O)/C=C/c2cn(Cc3ccccc3)nc2-c2cccnc2)cc1` it was “inactive”.
Same read-out and setting: in the case of `COc1ccc(NC(=O)CN2C(=O)C(c3ccccc3)=NC23CCCCCC3)cc1OC` it was “inactive”.
The same measure, in the same setting: in the case of `N#Cc1nc(N)nc(N(c2ccccc2)c2ccccc2)n1` it was 12.6 µM (active); in that of `COc1cc(NC(=O)C2=C(C)OCCS2)c(Cl)cc1C(=O)NCCCN1CCCC(C)C1` (stereo unspecified), “inactive”.
In the case of `Cc1nccn1-c1ccc(NC(=O)[C@H]2O[C@@H](n3cnc4c(N)ncnc43)[C@H](O)[C@@H]2O)cc1`, the Potency entry was “inactive”.
For the molecule `COc1ccc(C(C)(C)C)cc1NC(=O)CN(C)C1=NS(=O)(=O)c2ccccc21`, the Potency entry was “inactive”.
The same measure, in the same setting: the same measure for `CCN1C(=O)[C@H]2[C@@H](c3ccc(-c4ccc(OC)cc4)cc3)N[C@@](Cc3ccccc3)(C(=O)OC)[C@H]2C1=O`: “inactive”; for `CCN(CC)c1ncnc2c1ncn2[C@H]1CN(Cc2cccs2)C[C@@H](CO)O1`: “inactive”.
For the molecule `CCOc1cccc(/C=C/c2ccc3ccccc3n2)c1OC(C)=O`, the Potency is 10 µM (active).
With `Cc1cc(C(=O)N/N=C\C(Br)=C\c2ccccc2)c(C)o1`, the activity change, negative = inhibition was 5.04% [at 7.66 µM].
For `O=C(C1CCCN(S(=O)(=O)c2ccc([N+](=O)[O-])cc2)C1)N1CCCCC1` (stereo unspecified), the Potency entry was “inactive”.
In the case of `CSc1ccc(CCNC(=O)C2CCN(c3nnc(-n4cccc4)s3)CC2)cc1`, the Potency result was “inactive”.
`Cc1cc2oc(C(=O)N(Cc3ccc(Cl)cc3)Cc3ccco3)c(C)c2cc1Cl`: the Potency entry is “inactive”.
As to `CCOc1ccc(NS(=O)(=O)c2ccc(C(=O)NCC(c3ccccc3OC)N3CCCC3)cc2)cc1` (stereo unspecified), the Potency was 11.2 µM (active).
Consider `COc1ccc(Cl)cc1NC(=O)CN(C)C(=O)c1ccc2n[nH]nc2c1`, for which the Potency result was “inactive”.
Consider `CC(NC(=O)CCc1cn(Cc2ccccc2Cl)c2ccccc12)c1ccccc1` (stereo unspecified), for which the Potency result was “inactive”.
As to `C[C@@H]1CN([C@H](C)CO)C(=O)CCCn2cc(nn2)CO[C@H]1CN(C)S(C)(=O)=O`, the Potency entry was “inactive”.
In the case of `Cc1cc(C)c2nc(N(CCN(C)C)C(=O)/C=C/c3cccs3)sc2c1`, the Potency result was “inactive”.
As to `CC(C)(C)c1ccc(C(=O)NNC(=O)Cc2ccccc2)cc1`, the Potency result is “inactive”.
Regarding `CCc1ccc([C@@H]2CC(=O)[C@@H]3CN(S(=O)(=O)c4ccc(C)cc4)[C@H](c4ccc(Cl)cc4)C[C@@H]3N2S(=O)(=O)c2ccc(C)cc2)cc1`, the Potency result is “inactive”.
Consider `O=C(NCc1ccc(F)cc1F)[C@@H]1CCCN1C(=O)[C@@H]1CCCN1C(=O)c1cccc(Cl)c1`, for which the Potency entry is “inactive”.
`CCN1CCN(CCCCOc2ccccc2F)CC1`: the Potency result is “inactive”.
On the same count and under the same terms, the same measure for `O=C(NCCSCc1ccccc1)c1ccc(Cl)c(S(=O)(=O)N2CCOCC2)c1`: 11.2 µM (active).
`O=C(Nc1ccc(N2CCOCC2)cc1)c1cccc2c(-c3ccc(F)c(F)c3)coc12`: the Potency result is “inactive”.
Still for that read-out and setting: the same measure for `Cc1ccc(C(=O)OCC(=O)NC2CCCCCCC2)cc1C`: “inactive”.
Consider `COc1ccc(C(CNC(=O)c2cccc(S(=O)(=O)Nc3ccc(Br)cc3)c2)N(C)C)cc1` (stereo unspecified), for which the Potency is 10 µM (active).
Still for that read-out and setting: the same measure for `CC(C)c1nc2ccc(C(=O)O)cc2[nH]1`: “inactive”; for `CN(C)CCN1CCN(c2cc(-c3cccc(Cl)c3)nc3ccnn23)CC1`: “inactive”.
`CCOn1c(SC(C)C)nc2ccccc2c1=O`: the Potency entry is “inactive”.
Still for that read-out and setting: in the case of `COc1ccc(C(C(=O)Nc2c(C)cccc2C)N2CCN(c3ccc(C)cc3)CC2)cc1` (stereo unspecified) it was “inactive”.
The same measure, in the same setting: in the case of `Cc1ccc2cccc(NC(=O)c3cccc4ccccc34)c2n1` it was 11.2 µM (active); in that of `O=C(NC1CCCCC1)C1CCCN(S(=O)(=O)c2ccc(Br)s2)C1` (stereo unspecified), “inactive”; in that of `COc1cc(C(O)c2nc(-c3cccc(C(=O)O)c3)cs2)ccc1F` (stereo unspecified), “inactive”.
Take `COc1ccc(C(C)(NC(C)=O)c2nc(-c3ccc(S(C)(=O)=O)cc3)cs2)cc1` (stereo unspecified): the Potency entry is “inactive”.
With `O=C1OCCN1C(=O)[C@H]1[C@H](c2ccc(Cl)cc2)C(c2cccc(Cl)c2)=NN1c1ccc(Br)cc1`, the Potency was 7.94 µM (active).
The same measure, in the same setting: the same measure for `CCc1nc2ccc(C(=O)NCCNC(C)=O)cn2c1N(CC)Cc1cccc(Br)c1`: “inactive”; for `Cc1cc2c3ccccc3[nH]c(=O)n2n1`: “inactive”; for `COc1ccc(N2C(=O)C(Cc3ccccc3)NC2=S)cc1` (stereo unspecified): “inactive”.
As to `Cc1ccccc1N1CCN(S(=O)(=O)c2ccc3ccccc3c2)CC1`, the Potency was 10 µM (active).
On to `CCCNC(=O)C[C@@H]1CC[C@@H]2[C@H](COC[C@H](O)CN2C(=O)c2cc(Cl)cc(Cl)c2)O1`, for which the Potency result was “inactive”.
For the molecule `Cc1cc(-c2ccccc2)n2nc(C)c(-c3ccccc3)c2n1`, the Potency entry was “inactive”.
As for `CCOc1cccc(C(=O)Nc2nnc(-c3cccs3)s2)c1`, the Potency result is “inactive”.
Take `Cc1ccccc1S(=O)(=O)NC(=O)C1(C)CCN1C(=O)Cc1ccc(Cl)cc1Cl` (stereo unspecified): the Potency entry is “inactive”.
Consider `COc1ccc(-c2ccc(CN3C(CC(C)C)C(=O)N(Cc4cn(CC5CCCCC5)nn4)CCS3(=O)=O)cc2)cc1` (stereo unspecified), for which the Potency is 10 µM (active).
Turning to `OC[C@@H]1CN(Cc2cccs2)C[C@H](n2cnc3c(Nc4ccccc4)ncnc32)O1`, the Potency result is “inactive”.
Regarding `O=NN(CCCl)C(=O)NCCc1cccc[n+]1[O-]`, the Potency result is “inactive”.
On to `COCCN(C(=S)Nc1ccccc1OC)C1CCN(C(C)C)CC1`, for which the Potency entry is “inactive”.
For the molecule `O=C(CSc1ccc(-c2ccc(Br)cc2)nn1)NCC1CCCO1` (stereo unspecified), the Potency result was “inactive”.
As for `CC(OC(=O)c1cccc(S(=O)(=O)N2CCOCC2)c1)C(=O)NCC1CCCCC1` (stereo unspecified), the Potency result was “inactive”.
In the case of `CCc1noc(C)c1C(=O)OCC(=O)c1ccc(NC(=O)CC(C)C)cc1`, the Potency entry was “inactive”.
Same read-out and setting: in the case of `Cc1ccc(Nc2c3c(nc4ccccc24)CCC3)cc1` it was 5.62 µM (active).
For `COC(=O)c1ccc(CN2C(=O)C(Cc3ccccc3)ON=C2c2ncccc2C)o1` (stereo unspecified), the Potency entry was “inactive”.
Turning to `O=C(c1ccccc1)C(O)(CN1CCCCC1)c1ccccc1` (stereo unspecified), the Potency result was “inactive”.
Consider `CCC(Oc1ccccc1)C(=O)OCC(=O)Nc1c(C)nn(-c2ccccc2)c1C` (stereo unspecified), for which the Potency result is “inactive”.
As for `COc1cccc(NC(=O)[C@H](Cc2c[nH]c3ccccc23)NC(=O)[C@@H]2Cc3ccccc3CN2)c1`, the Potency is 3.98 µM (active).
`Cc1ccc(S(=O)(=O)N2CCN(c3ccccc3)CC2)cc1C`: the Potency entry was “inactive”.
For `Oc1cccc(/C=N/Nc2ccc(Cl)nn2)c1O`, the Potency was 1.12 µM (active).
As to `Cc1ccc([C@@H]2CC(=O)[C@@H]3CN(S(=O)(=O)c4ccc(C)cc4)[C@H](c4ccccc4F)C[C@@H]3N2S(=O)(=O)c2ccc(Cl)cc2)cc1`, the Potency result was “inactive”.
With `O=C(c1cc(C2CCCCN2S(=O)(=O)c2ccccc2)on1)N1CCOCC1` (stereo unspecified), the Potency entry was “inactive”.
For the molecule `N#Cc1ccc(-c2ccc3nccn3c2)cc1`, the Potency result was “inactive”.
The same measure, in the same setting: in the case of `O=C(CSc1ncn[nH]1)Nc1nc2c(F)c(F)c(F)cc2s1` it was “inactive”; in that of `CN1OC[C@@H]2CN(S(=O)(=O)c3cccc(C(F)(F)F)c3)[C@H](c3ccc(-c4cc5ccccc5o4)cc3)C[C@@H]21`, “inactive”.
Consider `CC1=C(C(=O)N2CCOCC2)CC(CC(=O)NCC2CCCCC2)C(=O)N1Cc1ccc(F)cc1` (stereo unspecified), for which the Potency entry was “inactive”.
Turning to `O=C(Nc1ccc(F)cc1)c1ccc(S(=O)(=O)NCc2cccnc2)cc1`, the Potency result was “inactive”.
In the case of `Cc1cccc(N2CCN(C(=O)c3ccc4c(c3)CCN4S(=O)(=O)c3ccccc3)CC2)c1C`, the Potency is 7.94 µM (active).
Take `Cc1csc(NC(=O)c2ccc(C)s2)n1`: the Potency result was “inactive”.
In the case of `COC(=O)C[C@@H]1C=C[C@@H](NC(=O)c2cccnc2)[C@@H](CO)O1`, the Potency result was “inactive”.
Still for that read-out and setting: in the case of `CCN(CC)C(=O)C1=C(C)N(Cc2ccc(F)cc2)C(=O)C(CC(=O)NC2CCCC2)C1` (stereo unspecified) it was “inactive”.
For the molecule `CCOc1ccc(S(=O)(=O)NCCC(=O)NNC(=O)c2ccc(F)cc2)cc1`, the Potency entry was “inactive”.
As for `O=C(CCNS(=O)(=O)c1ccc(Br)cc1)NCC1CCCO1` (stereo unspecified), the Potency entry is “inactive”.
Same read-out and setting: the same measure for `CCn1c(SCC(=O)N2CCCC2=O)nc2ccccc21`: “inactive”; for `O=C(NCCC1=CCCCC1)C1CCN(Cc2cnn(-c3ccccc3)c2-n2cccc2)CC1`: 4.47 µM (active); for `Cc1cccc(NC(=S)N(CCN(C)C)C(C)c2ccco2)c1` (stereo unspecified): “inactive”.
